Assay [1] in a line: inhibitors of TNFa-induced NFkB p65 translocation, primary screen, imaging, HUVEC, MLSMR starter and 10KST1 sets (AID 438;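 active = inhibition above 20% together with a positive visual image hit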;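 note: compound added about 3h40 before a 20 min TNFalpha stimulation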;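 for inhibition: signal is the nuclear over cytoplasmic p65 intensity ratio per well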). The settings on record: HUVEC TNFa-induced p65 nuclear translocation; cell count: measured here: nuclei count (cytotoxicity indicator), at 2.08 µM; inhibition: at 2 µM, stronger effect = higher value, 0% TNFa-plus-vehicle, 100% no-TNFa wells.
Assay [2] is described as follows: reduction of polyQ htt aggregates in cells – imaging, exon1htt(103Q)mCFP cells, high-content imaging, primary screen (AID 483;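 active = visual image review flags a hit and inhibition of aggregation exceeds 20%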;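 note: compound exposure lasted 3 days before fixation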;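 for nuclei count: percent of the per-plate median nuclei count of sample wells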). The settings on record: exon1htt(103Q)mCFP cell line, aggregate imaging, at 2 µM; inhibition of aggregation: stronger effect = higher value; nuclei count: measured here: cell count, toxicity.
Assay [3] is described as follows: endothelial E-selectin expression blockers – imaging, HUVEC, immunofluorescence, MLSMR starter and 10KST1 sets, primary screen (AID 487;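 active = visually confirmed hit in the image check and inhibition above 20%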;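 for inhibition: signal is fraction of cell area covered by stained E-selectin grains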;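 for nuclei count: 100% = median nuclei count of all wells on the same plate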). The settings on record: HUVEC TNFalpha-induced E-selectin immunofluorescence imaging, at 2 µM; inhibition: stronger effect = higher value; nuclei count: measured here: cell number, toxicity.
The target in assay [4] is Voltage-gated potassium channel subunit beta-2 (Rattus norvegicus) (UniProt P62483). Nature of the assay: inhibitors of rat Kvbeta2 reductase activity – biochemical, NADPH fluorescence, primary screen (AID 622;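 active = fluorescence slope higher than the sample average by over 3 SD, cut at about -0.22 in these data, passing the limit was not always enough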;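 note: slope of raw intensity against log time taken from 70 to 1610 s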). The conditions noted are these: recombinant KvBeta, 4-cyanobenzaldehyde reduction, at 10 µM, stronger effect = higher value.
Sequence of Voltage-gated potassium channel subunit beta-2 (Rattus norvegicus) (P62483 whole entry, looked up): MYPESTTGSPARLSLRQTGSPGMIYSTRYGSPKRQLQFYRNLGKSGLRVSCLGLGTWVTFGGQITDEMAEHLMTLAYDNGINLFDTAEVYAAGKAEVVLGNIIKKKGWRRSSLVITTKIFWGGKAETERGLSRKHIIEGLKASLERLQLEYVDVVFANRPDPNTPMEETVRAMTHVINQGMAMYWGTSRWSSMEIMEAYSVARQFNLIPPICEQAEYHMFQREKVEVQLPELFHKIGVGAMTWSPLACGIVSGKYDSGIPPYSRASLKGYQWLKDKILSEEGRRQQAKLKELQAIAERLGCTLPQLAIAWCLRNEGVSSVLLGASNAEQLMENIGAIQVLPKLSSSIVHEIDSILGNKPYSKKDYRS
For assay [5] the target is unchanged. The assay is described as follows: enhancers of rat Kvbeta2 NADPH turnover – biochemical, NADPH fluorescence, primary screen (AID 623;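 active = NADPH fluorescence slope more negative than the mean of all samples by about 3 SD, 99.7% confidence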;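 note: fluorescence intensity change per second fitted from 20 to 320 s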). The conditions noted are these: Recombinant KvBeta, NADPH fluorescence decrease slope, 10 min; at 10 µM; stronger effect = lower value.
Assay [6] concerns the target Alpha-2C adrenergic receptor (Homo sapiens) (UniProt P18825). Nature of the assay: compounds altering alpha2C-coupled GIRK flux – cell-based, HEK293 alpha2C/GIRK1/2, thallium flux, primary screen (AID 624;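 active = fluorescence slope after compound addition differing from the mean of all screened samples at 99.7% confidence, in either direction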;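 note: slope of fluorescence ratio to pre-addition baseline per second over 15 to 24 s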). The settings on record: thallium flux BTC fluorescence, at 10 µM, actives lie on both sides.
Assay [7] in a line: blockers of RIG-like receptor reporter activation – cell-based, Sendai virus stimulus, luciferase, 10K MLSCN set, TLR/RLR signaling modifier project, primary screen (AID 602276;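 active = inhibition at or above 50% at 10 µM; inactive = inhibition below 50%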;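 note: firefly luciferase from ISG56 promoter only with Renilla not read in this screen; 0% = Sendai virus plus DMSO and 100% = medium plus DMSO without virus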). The settings on record: HEK293 RL24 IRF3 luciferase reporter, at 10 µM, stronger effect = higher value.
The nature of assay [8]: TLR3 IRF3 reporter activation blockers – cell-based, poly I:C stimulus, luciferase, 10K MLSCN set, primary screen (AID 602277). The settings on record: HEK293-TLR3 RL24 IRF3 luciferase reporter, at 10 µM, stronger effect = higher value.

The results in this text go back to PubChem BioAssay.

Active and inactive are the calls of the source.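 Rule for the calls, unless noted: active = inhibition of the reporter signal at or above 50%; inactive = inhibition below 50%.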

Sequence of Alpha-2C adrenergic receptor (Homo sapiens) (P18825 whole entry, looked up): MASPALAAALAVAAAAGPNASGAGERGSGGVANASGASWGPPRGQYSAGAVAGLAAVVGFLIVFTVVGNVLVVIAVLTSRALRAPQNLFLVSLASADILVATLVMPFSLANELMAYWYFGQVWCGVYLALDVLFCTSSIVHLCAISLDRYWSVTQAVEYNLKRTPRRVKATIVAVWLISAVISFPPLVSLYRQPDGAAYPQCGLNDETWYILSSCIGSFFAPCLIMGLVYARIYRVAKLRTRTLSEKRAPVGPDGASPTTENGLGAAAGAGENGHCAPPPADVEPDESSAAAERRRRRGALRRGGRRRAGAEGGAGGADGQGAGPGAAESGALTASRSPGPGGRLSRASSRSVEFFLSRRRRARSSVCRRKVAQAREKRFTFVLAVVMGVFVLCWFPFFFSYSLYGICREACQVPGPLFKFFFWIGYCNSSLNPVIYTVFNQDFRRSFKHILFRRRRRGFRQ

With `O=C(c1cccc(F)c1)N1CCc2ccccc21`, the cell count in assay [1] came to 490. In addition, the inhibition in assay [1] is 3.5% (inactive); in assay [3] it was -9.7% (inactive); in assay [7], 0.0423% (inactive); in assay [8] it was 27.3% (inactive). In assay [2], the inhibition of aggregation was -1.6% (inactive). Further, the results for the nuclei count in assay [2] and in assay [3] were 107% and 114%, respectively. Moreover, in assay [4], the fluorescence slope was -0.478 (inactive). Further, the NADPH fluorescence slope in assay [5] is -1.8e-05 (inactive). Further, the slope in assay [6] was 0.0055 (inactive).

Regarding `CCOc1ccccc1OCC(=O)Nc1nnc(COC)s1`, the cell count in assay [1] was determined as 437. The inhibition in assay [1] was 2.9% (inactive); in assay [3] it was 56.9% (inactive); in assay [7], -15.3% (inactive); in assay [8] it was -12.6% (inactive). The inhibition of aggregation in assay [2] was -3.9% (inactive). Moreover, the nuclei count is 106% in assay [2] and 115% in assay [3]. Besides, the fluorescence slope in assay [4] was -0.59 (inactive). Besides, the NADPH fluorescence slope in assay [5] was -3.4e-05 (inactive). Besides, the slope in assay [6] was 0.00402 (inactive).

`CN1CCN(Cc2nc3c(c(=O)n(C)c(=O)n3C)n2Cc2ccccc2Cl)CC1`: in assay [1], the cell count turned out to be 746. For the same molecule, the inhibition in assay [1] is -15.7% (inactive); in assay [3], -14.4% (inactive); in assay [7], 4.15% (inactive); in assay [8] it was 45.1% (inactive). In assay [2], the inhibition of aggregation was 4.7% (inactive). Moreover, the nuclei count in assay [2] came out at 100%; in assay [3] it was 105%. Moreover, the fluorescence slope in assay [4] was -0.409 (inactive). The NADPH fluorescence slope in assay [5] is -2e-05 (inactive). Besides, the slope in assay [6] was 0.00482 (inactive).

On to `COc1cc(Cl)c(C)cc1NC(=O)COC(=O)c1cnc(C)cn1`, for which the cell count in assay [1] is 345. In addition, the inhibition in assay [1] was 3.8% (inactive); in assay [3], -118% (inactive); in assay [7], -3.59% (inactive); in assay [8], 12.5% (inactive). In assay [2], the inhibition of aggregation was 16.5% (inactive). The nuclei count in assay [2] is 95.2%; in assay [3], 110%. Also, the fluorescence slope in assay [4] is -0.51 (inactive). Moreover, in assay [5], the NADPH fluorescence slope was 3.8e-05 (inactive). Besides, in assay [6], the slope is 0.00519 (inactive).

As to `CC(=O)N1CCC(N(C(=O)Nc2ccc(C)c(C)c2)C2CCCC2)CC1`, the cell count in assay [1] was 644. The inhibition in assay [1] is -3.1% (inactive); in assay [3], -61.6% (inactive); in assay [7] it was 11.1% (inactive); in assay [8], 15% (inactive). In addition, in assay [2], the inhibition of aggregation was -11.9% (inactive). Also, the nuclei count worked out at 52.8% in assay [2] and 106% in assay [3]. The fluorescence slope in assay [4] is -0.258 (inactive). Besides, the NADPH fluorescence slope in assay [5] is -1.2e-06 (inactive). Besides, in assay [6], the slope is 0.0055 (inactive).

Regarding `Cc1ccccc1OCC(O)CN` (centres undefined), the cell count in assay [1] was found to be 298. The inhibition in assay [1] was 15.6% (inactive); in assay [3], 14.2% (inactive); in assay [7] it was -20.3% (inactive); in assay [8], -17.4% (inactive). Besides, the inhibition of aggregation in assay [2] was 32.2% (active). The nuclei count in assay [2] is 104%; in assay [3], 95.6%. Also, in assay [4], the fluorescence slope was -0.542 (inactive). Besides, the NADPH fluorescence slope in assay [5] is 1.7e-05 (inactive). Also, the slope in assay [6] was 0.00273 (inactive).

As to `O=C(NC1CC1)c1cccc(Nc2ccc(-c3ccc4c(c3)OCCO4)nn2)c1`, the cell count in assay [1] was 336. The inhibition in assay [1] is -1.6% (inactive); in assay [3] it was -177% (inactive); in assay [7], -75.9% (inactive); in assay [8], -132% (inactive). Besides, the inhibition of aggregation in assay [2] is -55% (inactive). Also, the figures for the nuclei count in assay [2] and in assay [3] were 106% and 126%, respectively. Also, the fluorescence slope in assay [4] is -0.358 (inactive). Moreover, in assay [5], the NADPH fluorescence slope was -2.6e-05 (inactive). Further, in assay [6], the slope was 0.00455 (inactive).

As to `CCOc1cccc(C(=O)N(Cc2ccc(F)cc2)C2CCS(=O)(=O)C2)c1` (centres undefined), the cell count in assay [1] came out at 461. The inhibition in assay [1] was 9.3% (inactive); in assay [3] it was -116% (inactive); in assay [7], 14.6% (inactive); in assay [8], 40.1% (inactive). In assay [2], the inhibition of aggregation is -23.1% (inactive). Further, the nuclei count in assay [2] came out at 92.3%; in assay [3], 219%. Moreover, the fluorescence slope in assay [4] is -0.415 (inactive). For the same molecule, the NADPH fluorescence slope in assay [5] was -3.8e-05 (inactive). Besides, the slope in assay [6] was 0.0041 (inactive).

Regarding `CC(=O)C1=C(C)NC(C)=C(C(C)=O)C1c1cccs1`, in assay [1], the cell count is 466. Further, the inhibition in assay [1] was 3.5% (inactive); in assay [3], 28.1% (inactive); in assay [7] it was 1.28% (inactive); in assay [8] it was 39.4% (inactive). The inhibition of aggregation in assay [2] is -5.6% (inactive). Also, the results for the nuclei count in assay [2] and in assay [3] were 103% and 108%, respectively. Further, the fluorescence slope in assay [4] is -0.369 (inactive). The NADPH fluorescence slope in assay [5] is 2.7e-05 (inactive). Moreover, the slope in assay [6] was 0.00356 (inactive).

On to `O=C(NCCCN1CCOCC1)c1ccc(CS(=O)(=O)c2c(Cl)cccc2Cl)o1`, for which, in assay [1], the cell count stood at 440. Besides, the inhibition in assay [1] is 0.9% (inactive); in assay [3], -46.8% (inactive); in assay [7], -8.21% (inactive); in assay [8], 6.97% (inactive). Further, the inhibition of aggregation in assay [2] is -10.5% (inactive). For the same molecule, the nuclei count in assay [2] was 98.2%; in assay [3] it was 103%. Also, the fluorescence slope in assay [4] is -0.458 (inactive). Besides, the NADPH fluorescence slope in assay [5] was 2.8e-05 (inactive). Further, in assay [6], the slope is 0.00463 (inactive).

For the molecule `COc1ccc2c(c1)cc(C(=O)O)n2C`, the cell count in assay [1] came to 773. Further, the inhibition in assay [1] was 4.2% (inactive); in assay [3], -10.3% (inactive); in assay [7] it was 11.6% (inactive); in assay [8] it was 23.7% (inactive). For the same molecule, the inhibition of aggregation in assay [2] was -20.2% (inactive). For the same molecule, the values for the nuclei count in assay [2] and in assay [3] were 77.6% and 128%, respectively. Besides, in assay [4], the fluorescence slope is -0.393 (inactive). Besides, the NADPH fluorescence slope in assay [5] was -6.4e-05 (inactive). Moreover, in assay [6], the slope is 0.00479 (inactive).

Regarding `CCCc1nnc2n1N=C(c1ccc(-c3cc(Cl)ccc3Cl)o1)CS2`, the cell count in assay [1] was 248. The inhibition was 6.2% (inactive) in assay [1], 17.1% (inactive) in assay [3], 8.08% (inactive) in assay [7] and 29.1% (inactive) in assay [8]. Moreover, the inhibition of aggregation in assay [2] is 4.8% (inactive). Besides, the nuclei count in assay [2] amounted to 100%; in assay [3] it was 89%. The fluorescence slope in assay [4] was -0.447 (inactive). Besides, the NADPH fluorescence slope in assay [5] is -5.1e-05 (inactive). Also, the slope in assay [6] was 0.00311 (inactive).

On to `CCN(C(=O)c1cn(C)c(=O)c2cc(OC)c(OC)cc12)c1ccccc1C`, for which, in assay [1], the cell count amounted to 175. Further, the inhibition in assay [1] is 0.3% (inactive); in assay [3] it was -21.1% (inactive); in assay [7], 0.738% (inactive); in assay [8], 16.5% (inactive). Besides, the inhibition of aggregation in assay [2] was 12.8% (inactive). In addition, the nuclei count was determined as 94.1% in assay [2] and 114% in assay [3]. The fluorescence slope in assay [4] is -0.59 (inactive). Further, in assay [5], the NADPH fluorescence slope was -2.6e-05 (inactive). For the same molecule, in assay [6], the slope was 0.00574 (inactive).

`Cc1nc2sc(C(c3cccs3)N3CC(C)CC(C)C3)c(O)n2n1` (centres undefined): in assay [1], the cell count was found to be 614. Moreover, the inhibition in assay [1] is 3.9% (inactive); in assay [3], -12.3% (inactive); in assay [7] it was 11.2% (inactive); in assay [8] it was 21.5% (inactive). Moreover, the inhibition of aggregation in assay [2] was 27.2% (inactive). Also, the figures for the nuclei count in assay [2] and in assay [3] were 118% and 109%, respectively. Besides, in assay [4], the fluorescence slope was -0.545 (inactive). Moreover, the NADPH fluorescence slope in assay [5] is 4.4e-06 (inactive). For the same molecule, the slope in assay [6] was 0.00614 (inactive).
